Assay outcomes: PubChem, The Scripps Research Institute Molecular Screening Center
SMARCA2 activ: increases SMARCA2 function in MMTV reporter cells. MG213 cells, MMTV-luciferase reporter, dexamethasone, overnight. hit rate 1% among 370,000. AID 652017. activation, % at 9.1 µM; in the data active = activation above about 7.8%
proKLK7 act: activators of human kallikrein-7 zymogen; P49862; purified proKLK7, EDANS-DABCYL substrate fluorescence; 100% is mature enzyme control, 0% vehicle; activation, % at 7 µM; hit rate 0.9% among 370,000; AID 652039;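 active = activation above the mean of all tested compounds plus 3 SD, computed per campaign excluding outliers beyond control limits, cut at about 13% in these data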
Target sequence (P49862 whole entry, looked up): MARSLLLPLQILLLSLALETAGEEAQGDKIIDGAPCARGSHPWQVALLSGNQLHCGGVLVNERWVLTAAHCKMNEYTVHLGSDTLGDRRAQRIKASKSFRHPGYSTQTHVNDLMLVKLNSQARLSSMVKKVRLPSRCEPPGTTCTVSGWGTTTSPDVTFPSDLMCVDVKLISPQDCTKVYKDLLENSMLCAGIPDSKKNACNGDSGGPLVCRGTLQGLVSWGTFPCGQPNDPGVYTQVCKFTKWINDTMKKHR
MsrA inhibitor: inhibits bovine methionine sulfoxide reductase A; purified bovine MsrA, absorbance read-out; inhibition, % at 15.5 µM; hit rate 0.75% among 360,000; in the data active = inhibition above about 4.5%
bovine MsrA act: activators of bovine methionine sulfoxide reductase A; activation, % at 10.6 µM; purified bovine MsrA, absorbance read-out; hit rate 0.3% among 360,000; in the data active = activation above about 7.5%
SMARCA2 conf: SMARCA2 activation, confirmation screen | shares compounds with SMARCA2 activ | MG213 cells, MMTV-luciferase with dexamethasone, luminescence, overnight; MG213 cells expressing E1A, Rb sequestered; DMSO wells 0%, reference activator 100% | activation, % at 9.1 µM | hit rate 30% among 3,500;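 active = activation above its plate's cutoff, the mean activation of tested wells plus 3 SD, cut at about 7.9% in these data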
GAL4-VP16 Luc: counter-screen for SMARCA2 activators: GAL4-VP16 luciferase reporter activation. shares compounds with SMARCA2 activ. HEK293 GAL4-VP16 pG5luc reporter, luciferase luminescence; scaled: DMSO wells 0%, SAHA wells 100%. activation, % at 9.1 µM. hit rate 41% among 3,500. AID 686939;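 active = activation above the solvent-only control well mean plus 3 SD, averaged across control plates, cut at about 5.2% in these data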
Hits are given with their value; . = inactive; / = no result shown. In the library only some 2.8% were active in any assay of this set; here they are far more common.

SMILES | SMARCA2 activ | proKLK7 act | MsrA inhibitor | bovine MsrA act | SMARCA2 conf | GAL4-VP16 Luc
O=C(COC(=O)c1ccc(Cl)nc1)Nc1ccc2c(c1)CCC2 | 9.1 | . | . | . | . | .
COc1ccc(C(=O)Nc2nc3ccccc3[nH]2)cc1OC | 11 | . | . | . | . | 10
C/C(=N/NC(=O)c1ccoc1C)c1cccs1 | 13 | . | / | / | 9.2 | 5.2
COc1ccccc1N1C(=O)c2cccc3c(N(C)CCO)ccc(c23)C1=O | . | . | . | . | / | /
O=C(Nc1ccsc1C(=O)O)c1ccc(Cl)cc1 | 8.7 | . | . | . | 10 | 8.7
CCSc1nc(N2CCOCC2)c2ccccc2n1 | 13 | . | . | . | . | .
COc1ccc(OCc2cccc(C(=O)NN)c2)cc1 | 13 | . | . | . | 9.4 | 16
O=C(/C=C/c1ccc(Cl)cc1)N1CCN(c2ccc([N+](=O)[O-])c(N3CCOCC3)c2)CC1 | . | . | . | . | / | /
CC(=O)c1ccccc1Oc1cc(NN2CCCCC2)c([N+](=O)[O-])cc1[N+](=O)[O-] | . | . | . | . | / | /
O=C1CCC(C(=O)N2CCN(c3cnccn3)CC2)CN1CCc1ccccc1 (configuration not stated) | . | . | . | . | / | /
C[C@@H]1CN([C@H](C)CO)C(=O)c2cc(C3=CCCCC3)cnc2O[C@@H]1CN(C)Cc1ccccc1C(=O)O | . | . | . | . | / | /
COc1cccc(C(=O)Nc2cc(=O)n(C)c(=O)n2C)c1OC | 8.3 | . | . | . | . | .
O=C1CCC/C(=N/NC(=O)C2CCN(S(=O)(=O)c3cccs3)CC2)C1 | 8.7 | . | . | . | . | .
CCc1ccccc1NC(=O)c1sc2nc(C)cc(C)c2c1N | . | . | . | . | / | /
C=CCN1C(=O)[C@@H](CC(=O)NCCCCc2ccccc2)[C@]2(C(=O)OC)CCCCC=C12 | . | . | / | / | / | /
Cc1ccccc1NC(=O)OCCCN1C(=O)CCC12CCC(C)CC2 (configuration not stated) | . | . | / | / | / | /
COC(=O)[C@H](C(C)C)N1Cc2nnn(Cc3ccccc3)c2-c2cc(F)ccc2S1(=O)=O | . | . | / | / | / | /
COC(=O)C[C@@H]1CC[C@H]2[C@@H](COc3ccc(NC(=O)Nc4ccccc4C)cc3C(=O)N2C)O1 | . | . | / | / | / | /
O=[N+]([O-])c1ccc(SCCc2ccccn2)cc1 | 12 | . | . | . | . | .
COc1ccc(CNC(=O)c2c(N)n(CCCN3CCOCC3)c3nc4ccccc4nc23)cc1 | . | . | . | . | / | /
CCC(OCC(O)CN1CCN(CCN2C(=O)c3cccc4cccc(c34)C2=O)CC1)c1ccccc1 (configuration not stated) | 9.4 | . | . | . | . | .
CC(C)(C)S(=O)N1Cc2cc(CO)ccc2[C@@H]1CCO (some centres not stated) | . | . | . | . | / | /
Cc1ccc(-c2cnc3ccccc3n2)cc1C | 8.2 | . | . | . | . | 9.4
COc1ccc(C#CCN(Cc2ccc(OC)cc2OC)C(N)=NC(=O)CCc2ccccc2)cc1 | . | . | / | / | / | /
O=C(/C=C/c1ccc(Cl)cc1Cl)N1CCN(c2ccc([N+](=O)[O-])c(N3CCOCC3)c2)CC1 | 9.9 | . | . | . | . | .
SMILES | SMARCA2 activ | proKLK7 act | MsrA inhibitor | bovine MsrA act | SMARCA2 conf | GAL4-VP16 Luc
Cc1ccc(NC(=O)C2CC(=O)N(C(C)C)C2)cc1Cl (configuration not stated) | 8.3 | . | . | . | . | .
COc1ccc(Br)c(C(=O)Nc2nc3ccccc3[nH]2)c1 | 8.8 | . | . | . | 7.8 | .
O=C(COC(=O)c1ccc(F)c(S(=O)(=O)N2CCOCC2)c1)Nc1ccc(Cl)cn1 | . | . | . | . | / | /
Cc1cc(C)c(S(=O)(=O)N2CCOC23CCN(S(C)(=O)=O)CC3)c(C)c1 | 14 | . | . | . | . | .
Cc1ccc(C(=O)NC2(C(F)(F)F)N=C3SCCN3C2=O)cc1 (configuration not stated) | . | . | . | . | / | /
N/C(=N\OC(=O)c1cccc2ccccc12)c1ccccn1 | 11 | . | . | . | 11 | 10
CC(C)C(Cl)=NOC(=O)Nc1ccc(S(N)(=O)=O)cc1 | 47 | . | . | . | . | .
Cc1cc[n+](-c2[nH]c(=O)sc2/C=N/N=C(\[O-])CCn2c3ccccc3c3ccccc32)cc1 | . | . | . | . | / | /
O=c1ccn2c(n1)OC1CC2OC1COC(c1ccccc1)(c1ccccc1)c1ccccc1 (configuration not stated) | . | . | . | / | / | /
COc1ccc(C=C2CS(=O)(=O)CC(=Cc3ccc(OC)cc3)C2=O)cc1 | 14 | . | . | . | . | .
COCCN1C(=O)CSCC1(C)C(=O)NCc1ccccc1 (configuration not stated) | . | . | . | / | / | /
COC(=O)[C@]12C[C@H](CC(=O)N3CCC(c4ccccc4)CC3)C(=O)N(Cc3ccccc3)C1=C[C@H](COCc1ccccc1)O[C@@H]2C | . | . | / | / | / | /
